Drawing on PMC7862700, “An all-to-all approach to the identification of sequence-specific readers for epigenetic DNA modifications on cytosine”, this text covers binding signal for one sequence.

Test in all cases: DAPPL (digital affinity profiling via proximity ligation, sequencing); 10 mM Tris-HCl pH 7.5, 50 mM NaCl, 1 mM DTT, 4% glycerol, room temperature, 30 min; GST-TFs on glutathione beads, 16-mer random dsDNA library, 0.1% formaldehyde crosslink after washing; high values mean tight binding
Assay [1] deals with T1, FEV (Homo sapiens, UniProt Q99581 1-238).
T1 sequence: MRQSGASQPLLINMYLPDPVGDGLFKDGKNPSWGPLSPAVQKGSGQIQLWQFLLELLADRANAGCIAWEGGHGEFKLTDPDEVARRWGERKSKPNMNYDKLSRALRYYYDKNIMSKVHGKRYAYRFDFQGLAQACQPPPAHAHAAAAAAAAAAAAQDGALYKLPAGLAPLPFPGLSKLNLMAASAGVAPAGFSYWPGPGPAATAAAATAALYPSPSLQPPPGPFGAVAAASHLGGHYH
The following applies: protein: recombinant; tags: N-terminal GST; dsDNA, one strand shown. The procedure, abridged:
(§1)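 Binding signal is each hexamer's read frequency for a factor divided by its frequency in the tag-only sample. The factors were GST-fused human transcription factors from yeast, captured on glutathione beads, DNA-barcoded and pooled with that sample. Pools were incubated with 200 nmole of a random double-stranded 16-mer DNA library in Tris/NaCl/DTT/glycerol buffer at room temperature for 30 min, then washed, crosslinked with 0.1% formaldehyde, proximity-ligated with BsaI/T4 ligase (1 h, 37 °C), PCR-amplified and sequenced on an Illumina NextSeq500.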

The target of assay [2] is ETV5 (Homo sapiens, UniProt P41161 1-510). The following applies: protein: recombinant; tags: N-terminal GST; dsDNA, one strand shown. The procedure, abridged:
as §1

The target of assay [3] is HSF1 (Homo sapiens, UniProt Q00613 1-529). Conditions: protein: recombinant; tags: N-terminal GST; chain copies: 3; dsDNA, one strand shown. In a few lines: as §1
Sequence of HSF1 (Q00613 whole entry): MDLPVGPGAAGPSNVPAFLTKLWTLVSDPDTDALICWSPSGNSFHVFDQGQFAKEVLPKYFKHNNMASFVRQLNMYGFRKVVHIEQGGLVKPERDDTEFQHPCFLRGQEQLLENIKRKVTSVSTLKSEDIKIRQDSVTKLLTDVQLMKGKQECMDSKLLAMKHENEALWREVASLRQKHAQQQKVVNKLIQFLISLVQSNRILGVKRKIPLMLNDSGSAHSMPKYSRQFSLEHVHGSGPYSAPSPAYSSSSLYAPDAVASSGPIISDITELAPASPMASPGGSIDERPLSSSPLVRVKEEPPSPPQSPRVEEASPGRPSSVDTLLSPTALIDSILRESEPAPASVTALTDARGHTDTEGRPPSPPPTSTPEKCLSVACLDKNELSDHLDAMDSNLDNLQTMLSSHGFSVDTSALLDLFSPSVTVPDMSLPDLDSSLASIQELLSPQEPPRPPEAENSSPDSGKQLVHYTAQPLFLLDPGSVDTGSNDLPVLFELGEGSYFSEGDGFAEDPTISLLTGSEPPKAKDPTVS
Assay [4] addresses T2, SPIC (Homo sapiens, UniProt Q8N5J4 1-248).
T2 sequence: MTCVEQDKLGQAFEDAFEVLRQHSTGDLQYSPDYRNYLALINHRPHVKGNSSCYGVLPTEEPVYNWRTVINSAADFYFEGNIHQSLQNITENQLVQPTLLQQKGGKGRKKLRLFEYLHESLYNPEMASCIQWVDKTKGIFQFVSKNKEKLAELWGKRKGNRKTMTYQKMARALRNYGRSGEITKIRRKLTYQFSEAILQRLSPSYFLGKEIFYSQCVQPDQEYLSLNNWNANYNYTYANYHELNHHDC
Conditions: protein: recombinant; tags: N-terminal GST; dsDNA, one strand shown. In a few lines: as §1

Assay [5] concerns the target ELF4 (Homo sapiens, UniProt Q99607 1-663). Conditions: protein: recombinant; tags: N-terminal GST; dsDNA, one strand shown. In a few lines: as §1
The target of assay [6] is T3, ELK4 (Homo sapiens, UniProt P28324-2 1-405).
T3 sequence: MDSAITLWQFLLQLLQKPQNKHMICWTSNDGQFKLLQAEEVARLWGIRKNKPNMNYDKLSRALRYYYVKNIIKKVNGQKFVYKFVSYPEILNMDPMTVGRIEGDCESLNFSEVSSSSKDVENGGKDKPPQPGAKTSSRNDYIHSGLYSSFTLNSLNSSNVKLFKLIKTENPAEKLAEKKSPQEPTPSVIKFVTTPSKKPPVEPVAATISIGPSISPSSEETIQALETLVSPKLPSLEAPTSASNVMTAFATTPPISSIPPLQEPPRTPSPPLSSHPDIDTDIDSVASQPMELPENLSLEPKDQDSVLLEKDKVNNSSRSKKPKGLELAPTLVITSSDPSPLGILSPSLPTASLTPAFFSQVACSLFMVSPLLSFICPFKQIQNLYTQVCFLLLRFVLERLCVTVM
Conditions: protein: recombinant; tags: N-terminal GST; dsDNA, one strand shown. The procedure, abridged:
as §1

In assay [7] the target is T4, ETV2 (Homo sapiens, UniProt O00321 1-342).
T4 sequence: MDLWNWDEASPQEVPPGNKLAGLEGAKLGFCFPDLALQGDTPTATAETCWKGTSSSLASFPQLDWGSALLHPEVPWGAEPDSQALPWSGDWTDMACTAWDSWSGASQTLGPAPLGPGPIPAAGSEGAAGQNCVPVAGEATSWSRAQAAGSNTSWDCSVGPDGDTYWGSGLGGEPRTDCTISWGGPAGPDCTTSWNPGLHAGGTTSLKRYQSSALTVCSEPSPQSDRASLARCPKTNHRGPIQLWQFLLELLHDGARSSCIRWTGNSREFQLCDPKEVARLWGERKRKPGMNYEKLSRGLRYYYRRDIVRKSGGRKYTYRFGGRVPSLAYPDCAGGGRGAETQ
The following applies: protein: recombinant; tags: N-terminal GST; dsDNA, one strand shown. The procedure, abridged:
as §1

In assay [8] the target is T5, ELF3 (Homo sapiens, UniProt P78545 1-371).
T5 sequence: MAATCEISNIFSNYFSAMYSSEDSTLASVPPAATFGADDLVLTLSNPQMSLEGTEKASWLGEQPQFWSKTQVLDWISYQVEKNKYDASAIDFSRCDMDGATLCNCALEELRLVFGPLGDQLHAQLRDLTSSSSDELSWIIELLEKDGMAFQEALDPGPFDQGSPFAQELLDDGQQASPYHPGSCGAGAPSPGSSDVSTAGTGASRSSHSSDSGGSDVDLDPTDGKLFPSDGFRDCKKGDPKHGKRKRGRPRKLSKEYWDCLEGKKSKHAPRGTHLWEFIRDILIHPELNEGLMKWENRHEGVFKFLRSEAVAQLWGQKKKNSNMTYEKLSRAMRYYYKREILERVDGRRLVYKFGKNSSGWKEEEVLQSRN
Conditions: protein: recombinant; tags: N-terminal GST; dsDNA, one strand shown. The procedure, abridged: as §1

In assay [9] the target is CRX (Homo sapiens, UniProt O43186 1-299). The following applies: protein: recombinant; tags: N-terminal GST; dsDNA, one strand shown. In a few lines: as §1
Sequence of CRX (O43186 whole entry): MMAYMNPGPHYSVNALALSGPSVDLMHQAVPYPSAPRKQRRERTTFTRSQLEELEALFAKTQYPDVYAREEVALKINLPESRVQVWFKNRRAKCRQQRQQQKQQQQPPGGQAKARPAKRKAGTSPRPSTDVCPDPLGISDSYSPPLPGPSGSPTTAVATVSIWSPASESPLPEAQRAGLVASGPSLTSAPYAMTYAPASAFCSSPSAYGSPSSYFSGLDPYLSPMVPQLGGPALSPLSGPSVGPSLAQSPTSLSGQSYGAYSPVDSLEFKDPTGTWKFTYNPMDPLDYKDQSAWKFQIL
In assay [10] the target is ETV1 (Homo sapiens, UniProt P50549 1-477). The following applies: protein: recombinant; tags: N-terminal GST; dsDNA, one strand shown. The procedure, abridged:
as §1

Assay [11] addresses T6, ERF (Homo sapiens, UniProt P50548 1-548).
T6 sequence: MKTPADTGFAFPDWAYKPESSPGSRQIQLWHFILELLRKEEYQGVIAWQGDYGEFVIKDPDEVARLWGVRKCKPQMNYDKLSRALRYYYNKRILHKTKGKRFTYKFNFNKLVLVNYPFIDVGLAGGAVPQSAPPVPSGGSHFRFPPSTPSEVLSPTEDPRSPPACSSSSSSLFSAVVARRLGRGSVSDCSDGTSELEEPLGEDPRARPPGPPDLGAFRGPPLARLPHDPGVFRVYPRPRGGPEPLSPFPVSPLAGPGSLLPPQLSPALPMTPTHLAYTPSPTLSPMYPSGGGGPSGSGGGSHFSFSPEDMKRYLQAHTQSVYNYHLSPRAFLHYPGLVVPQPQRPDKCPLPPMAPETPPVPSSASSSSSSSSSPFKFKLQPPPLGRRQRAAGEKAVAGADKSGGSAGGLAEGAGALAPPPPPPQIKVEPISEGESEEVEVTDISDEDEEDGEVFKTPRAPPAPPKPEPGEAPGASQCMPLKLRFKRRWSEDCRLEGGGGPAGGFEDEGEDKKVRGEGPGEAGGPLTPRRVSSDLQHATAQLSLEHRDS
Conditions: protein: recombinant; tags: N-terminal GST; dsDNA, one strand shown. In a few lines: as §1

Assay [12] has as its target T7, ETV3L (Homo sapiens, UniProt Q6ZN32 1-361).
T7 sequence: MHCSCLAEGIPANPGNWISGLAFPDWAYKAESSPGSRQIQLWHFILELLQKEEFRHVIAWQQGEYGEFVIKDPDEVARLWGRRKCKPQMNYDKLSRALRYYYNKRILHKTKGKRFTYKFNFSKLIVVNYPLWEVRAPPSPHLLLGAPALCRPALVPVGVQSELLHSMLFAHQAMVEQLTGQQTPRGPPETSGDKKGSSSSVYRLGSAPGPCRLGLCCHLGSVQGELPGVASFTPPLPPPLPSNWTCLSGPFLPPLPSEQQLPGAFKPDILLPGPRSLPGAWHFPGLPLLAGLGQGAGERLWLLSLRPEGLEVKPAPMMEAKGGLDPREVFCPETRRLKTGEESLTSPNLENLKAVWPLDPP
The following applies: protein: recombinant; tags: N-terminal GST; dsDNA, one strand shown. In a few lines:
as §1

Assay [13] addresses T8, ETS2 (Homo sapiens, UniProt P15036 1-469).
T8 sequence: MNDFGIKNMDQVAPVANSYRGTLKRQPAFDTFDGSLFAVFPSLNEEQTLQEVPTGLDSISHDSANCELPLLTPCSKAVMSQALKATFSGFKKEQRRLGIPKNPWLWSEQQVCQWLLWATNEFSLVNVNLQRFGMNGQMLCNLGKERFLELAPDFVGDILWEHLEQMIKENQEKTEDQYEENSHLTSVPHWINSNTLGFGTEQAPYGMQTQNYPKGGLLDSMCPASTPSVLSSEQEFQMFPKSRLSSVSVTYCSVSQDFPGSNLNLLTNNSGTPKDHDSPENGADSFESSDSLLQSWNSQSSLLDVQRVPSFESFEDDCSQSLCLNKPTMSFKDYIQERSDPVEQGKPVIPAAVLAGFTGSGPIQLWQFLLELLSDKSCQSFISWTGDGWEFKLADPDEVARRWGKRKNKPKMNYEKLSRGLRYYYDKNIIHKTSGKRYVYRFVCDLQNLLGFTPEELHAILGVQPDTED
Conditions: protein: recombinant; tags: N-terminal GST; dsDNA, one strand shown. The procedure, abridged:
as §1

Assay [14] deals with T9, SPDEF (Homo sapiens, UniProt O95238 1-335).
T9 sequence: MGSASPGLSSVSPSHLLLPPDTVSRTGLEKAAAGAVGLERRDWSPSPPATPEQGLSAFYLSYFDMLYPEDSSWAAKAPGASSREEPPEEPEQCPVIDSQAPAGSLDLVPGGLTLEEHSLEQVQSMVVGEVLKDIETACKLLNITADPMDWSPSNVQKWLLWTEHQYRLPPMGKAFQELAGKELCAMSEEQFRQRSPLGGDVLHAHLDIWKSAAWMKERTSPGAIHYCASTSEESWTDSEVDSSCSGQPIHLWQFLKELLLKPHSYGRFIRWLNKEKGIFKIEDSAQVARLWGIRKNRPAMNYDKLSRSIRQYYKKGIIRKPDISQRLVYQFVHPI
The following applies: protein: recombinant; tags: N-terminal GST; dsDNA, one strand shown. The procedure, abridged: as §1

Assay [15] addresses T10, ETV7 (Homo sapiens, UniProt Q9Y603 1-341).
T10 sequence: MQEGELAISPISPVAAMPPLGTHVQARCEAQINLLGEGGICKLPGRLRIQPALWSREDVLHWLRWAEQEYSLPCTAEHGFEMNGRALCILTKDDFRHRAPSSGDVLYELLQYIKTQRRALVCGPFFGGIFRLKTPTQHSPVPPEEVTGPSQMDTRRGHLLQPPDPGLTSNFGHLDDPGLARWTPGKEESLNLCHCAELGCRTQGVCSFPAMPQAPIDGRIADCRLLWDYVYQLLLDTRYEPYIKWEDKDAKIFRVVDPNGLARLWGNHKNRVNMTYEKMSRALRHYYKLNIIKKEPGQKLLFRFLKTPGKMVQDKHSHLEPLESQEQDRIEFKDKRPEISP
The following applies: protein: recombinant; tags: N-terminal GST; dsDNA, one strand shown. The procedure, abridged: as §1

The target of assay [16] is T11, ELF5 (Homo sapiens, UniProt Q9UKW6-2 1-255).
T11 sequence: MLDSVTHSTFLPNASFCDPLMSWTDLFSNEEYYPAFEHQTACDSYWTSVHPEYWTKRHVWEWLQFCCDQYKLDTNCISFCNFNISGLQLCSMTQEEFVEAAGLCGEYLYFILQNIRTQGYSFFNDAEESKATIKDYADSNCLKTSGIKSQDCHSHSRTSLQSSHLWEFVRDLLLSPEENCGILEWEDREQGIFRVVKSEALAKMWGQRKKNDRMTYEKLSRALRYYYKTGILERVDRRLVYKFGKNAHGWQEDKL
The following applies: protein: recombinant; tags: N-terminal GST; dsDNA, one strand shown. In a few lines:
as §1

Assay [17] addresses T12, ETV3 (Homo sapiens, UniProt P41162-2 1-143).
T12 sequence: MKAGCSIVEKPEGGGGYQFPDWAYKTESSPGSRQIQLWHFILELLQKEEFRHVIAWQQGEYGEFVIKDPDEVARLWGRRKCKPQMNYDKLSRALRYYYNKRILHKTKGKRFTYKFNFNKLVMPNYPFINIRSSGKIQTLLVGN
Conditions: protein: recombinant; tags: N-terminal GST; dsDNA, one strand shown. In a few lines: as §1

Assay [18] deals with ETV6 (Homo sapiens, UniProt P41212 1-452). The following applies: protein: recombinant; tags: N-terminal GST; dsDNA, one strand shown. The procedure, abridged:
as §1

Sequence of ETV6 (P41212 whole entry): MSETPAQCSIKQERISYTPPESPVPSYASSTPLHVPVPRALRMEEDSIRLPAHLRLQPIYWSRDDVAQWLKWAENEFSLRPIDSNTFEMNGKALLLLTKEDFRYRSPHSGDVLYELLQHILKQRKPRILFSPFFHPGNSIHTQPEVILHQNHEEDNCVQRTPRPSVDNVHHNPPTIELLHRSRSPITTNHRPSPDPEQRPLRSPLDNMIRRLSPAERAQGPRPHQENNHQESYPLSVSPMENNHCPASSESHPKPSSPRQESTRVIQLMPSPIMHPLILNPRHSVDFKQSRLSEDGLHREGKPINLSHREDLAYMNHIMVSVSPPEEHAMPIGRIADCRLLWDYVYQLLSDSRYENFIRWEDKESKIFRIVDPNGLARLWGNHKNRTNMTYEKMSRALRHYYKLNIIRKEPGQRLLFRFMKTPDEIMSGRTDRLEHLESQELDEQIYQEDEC
Sequence of ETV1 (P50549 whole entry): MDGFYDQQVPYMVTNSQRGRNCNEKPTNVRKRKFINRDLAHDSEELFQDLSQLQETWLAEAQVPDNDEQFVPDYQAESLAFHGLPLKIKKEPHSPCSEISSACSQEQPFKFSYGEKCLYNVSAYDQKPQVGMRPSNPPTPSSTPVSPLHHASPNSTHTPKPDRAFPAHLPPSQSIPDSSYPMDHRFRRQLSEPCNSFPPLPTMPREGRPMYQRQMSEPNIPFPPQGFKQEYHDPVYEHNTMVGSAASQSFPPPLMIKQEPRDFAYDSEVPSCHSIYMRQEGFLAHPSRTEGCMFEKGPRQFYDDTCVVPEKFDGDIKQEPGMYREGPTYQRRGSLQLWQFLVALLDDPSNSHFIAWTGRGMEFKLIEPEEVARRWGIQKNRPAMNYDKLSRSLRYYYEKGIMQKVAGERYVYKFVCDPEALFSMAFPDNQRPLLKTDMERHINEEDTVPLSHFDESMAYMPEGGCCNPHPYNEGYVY
Sequence of ETV5 (P41161 whole entry): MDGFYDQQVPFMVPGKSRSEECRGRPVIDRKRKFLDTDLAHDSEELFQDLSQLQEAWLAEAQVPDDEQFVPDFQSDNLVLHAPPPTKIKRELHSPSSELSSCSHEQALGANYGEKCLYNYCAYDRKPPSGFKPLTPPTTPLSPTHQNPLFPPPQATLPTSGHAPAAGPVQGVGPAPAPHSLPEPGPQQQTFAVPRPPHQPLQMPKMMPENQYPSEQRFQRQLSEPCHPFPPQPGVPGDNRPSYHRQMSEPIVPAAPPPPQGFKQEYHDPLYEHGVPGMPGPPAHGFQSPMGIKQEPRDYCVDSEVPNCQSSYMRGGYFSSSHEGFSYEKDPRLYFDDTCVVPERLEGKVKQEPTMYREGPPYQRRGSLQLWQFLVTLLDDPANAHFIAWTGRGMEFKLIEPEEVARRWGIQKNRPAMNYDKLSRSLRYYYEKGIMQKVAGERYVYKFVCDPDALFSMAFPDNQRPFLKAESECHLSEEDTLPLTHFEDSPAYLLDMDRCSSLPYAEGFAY
Sequence of ELF4 (Q99607 whole entry): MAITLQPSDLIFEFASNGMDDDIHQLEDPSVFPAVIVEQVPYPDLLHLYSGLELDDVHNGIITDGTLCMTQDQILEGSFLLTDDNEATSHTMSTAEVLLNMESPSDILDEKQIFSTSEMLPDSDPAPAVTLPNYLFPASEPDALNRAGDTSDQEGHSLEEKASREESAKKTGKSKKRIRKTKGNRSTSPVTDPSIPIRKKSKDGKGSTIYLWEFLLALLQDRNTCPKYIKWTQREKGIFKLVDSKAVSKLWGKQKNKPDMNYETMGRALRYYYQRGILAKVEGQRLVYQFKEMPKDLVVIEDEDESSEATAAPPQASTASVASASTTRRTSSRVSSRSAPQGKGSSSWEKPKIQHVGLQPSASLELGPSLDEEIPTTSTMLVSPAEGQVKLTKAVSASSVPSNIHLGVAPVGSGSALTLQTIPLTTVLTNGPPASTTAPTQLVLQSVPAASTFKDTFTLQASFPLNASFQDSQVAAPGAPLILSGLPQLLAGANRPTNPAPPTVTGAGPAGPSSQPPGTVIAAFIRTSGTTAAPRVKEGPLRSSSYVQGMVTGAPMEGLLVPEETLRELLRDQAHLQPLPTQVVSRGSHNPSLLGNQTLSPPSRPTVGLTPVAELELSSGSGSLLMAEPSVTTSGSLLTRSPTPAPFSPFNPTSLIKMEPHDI

Consider ACTTGC, for which the binding signal in assay [1] is 1.4 fold enrichment (6-mer frequency, TF over GST control); in assay [2] it was 1.49 fold enrichment (6-mer frequency, TF over GST control); in [3], 1.25 fold enrichment (6-mer frequency, TF over GST control); in assay [4], 1.36 fold enrichment (6-mer frequency, TF over GST control); in assay [5] it was 1.47 fold enrichment (6-mer frequency, TF over GST control); in assay [6], 1.44 fold enrichment (6-mer frequency, TF over GST control). Moreover, the binding signal was 1.36 fold enrichment (6-mer frequency, TF over GST control) in [7]; 1.79 fold enrichment (6-mer frequency, TF over GST control) in assay [8]; 1.12 fold enrichment (6-mer frequency, TF over GST control) in assay [9]; 1.37 fold enrichment (6-mer frequency, TF over GST control) in assay [10]; 1.3 fold enrichment (6-mer frequency, TF over GST control) in assay [11]; 1.48 fold enrichment (6-mer frequency, TF over GST control) in assay [12]. Further, the binding signal in [13] is 1.32 fold enrichment (6-mer frequency, TF over GST control); in assay [14], 1.44 fold enrichment (6-mer frequency, TF over GST control); in assay [15], 1.37 fold enrichment (6-mer frequency, TF over GST control); in assay [16] it was 1.47 fold enrichment (6-mer frequency, TF over GST control); in assay [17], 1.49 fold enrichment (6-mer frequency, TF over GST control); in assay [18], 1.52 fold enrichment (6-mer frequency, TF over GST control).
